Screen size: about 360,000 compounds; about 1,300 (0.36%) were called active. The list comes from a sample in which actives are over-represented; it also holds similar structures and randomly drawn compounds. Unmarked numbers belong to inactive results.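 The calls were made as follows: active = corrected activity change at or below -50% at 5 µM; inactive = the rest.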
Experiment: cytotoxicity in KKLEB CF airway cells, primary screen, cytotoxicity control for CF NF-kB inhibitor project, cell-based, uHTS, fluorescence assay plates (AID 602141)
Settings: KKLEB CF airway cells viability, ATPlite luminescence, overnight; at 5 µM; stronger effect = lower value; cells stimulated with P. aeruginosa culture filtrate
For `COC(=O)C1CCCCN1C(=O)c1ccc(OC2CCN(C(C)=O)CC2)c(OC)c1` (centres undefined), the activity change (cytotoxicity) was 2.5%.
`COc1cccc(NC(=S)N(Cc2ccc(C)cc2)Cc2ccccn2)c1` showed an activity change (cytotoxicity) of 2.6%.
For `CCC/C(O)=C1\C(=O)CC(C)(C)CC1=Nc1ccccc1OC`, the activity change (cytotoxicity) was 21.9%.
In the case of `O=C(Nc1cc(S(=O)(=O)N2CCCCC2)ccc1Cl)C1COc2ccccc2O1` (centres undefined), the activity change (cytotoxicity) is reported as -14%.
Work on `COCCCNC(=O)C1CC(=O)N(CCc2ccc(F)cc2)C1` (centres undefined) yielded an activity change (cytotoxicity) of 1.6%.
With `COc1cccc(NCCC(=O)c2cccc([N+](=O)[O-])c2)c1` the activity change (cytotoxicity) was 1.2%.
In the case of `O=C(Nc1cccc2ccccc12)c1[nH]c(-c2ccccc2)c2c1C(=O)N(C1CC1)C2=O`, the activity change (cytotoxicity) is reported as -52.9% (active).
In the case of `O=C(NNC(=O)c1ccc(-n2cncn2)c([N+](=O)[O-])c1)c1ccccc1`, the activity change (cytotoxicity) is reported as 9.1%.
`Cc1c(CCO)c(=O)[nH]n1C(=O)c1c(F)cccc1F` gave an activity change (cytotoxicity) of 1.8%.
In the case of `COc1ccc(-c2cc(C(F)(F)F)nc(S(C)(=O)=O)n2)cc1OC`, the activity change (cytotoxicity) is reported as -78.4% (active).
For `Cc1cnc(C(=O)Oc2cccc(Cl)c2Cl)cn1`, the activity change (cytotoxicity) was 14.6%.
For `CC1(C(=O)O)CCC(C(=O)Nc2ccc(Cl)c(Cl)c2)C1(C)C` (centres undefined), the activity change (cytotoxicity) was 3.1%.
For `O=c1c2ccccc2ncn1CCCCOc1ccccc1F`, the activity change (cytotoxicity) was 5.1%.
Work on `O=C(NCCN1C(=O)S/C(=C\c2cccnc2)C1=O)c1ccc(S(=O)(=O)N2CCCC2)cc1` yielded an activity change (cytotoxicity) of -6.2%.
With `Nc1c(-c2cccc(Cl)c2)cnn1-c1cccc([N+](=O)[O-])c1` the activity change (cytotoxicity) was 4.3%.
Compound `Cc1cc2c(C)nc(N/N=C/c3ccccc3)nc2o1` has an activity change (cytotoxicity) of 16.3%.
In the case of `CC(C)NC(=O)C1(C)CCCCCN1C(=O)c1ccc(-c2ccccc2)cc1` (centres undefined), the activity change (cytotoxicity) is reported as -2%.
In the case of `CCCNC(=O)CCn1cc(-c2ccc(OC)cc2)nc1CCN`, the activity change (cytotoxicity) is reported as 2.3%.
With `O=C(CC(O)(C(F)(F)F)C(F)(F)F)Nc1ccc(Cl)c(Cl)c1` the activity change (cytotoxicity) was -59% (active).
With `COC(=O)c1sc(NC(=O)c2ccc(OC)cc2OC)nc1C` the activity change (cytotoxicity) was -66.8% (active).
For `O=C(CCl)Nc1ccc(Sc2ccc(NC(=O)CCl)cc2)cc1`, the activity change (cytotoxicity) was -68.5% (active).
`CN(CC(=O)Nc1ccc(S(=O)(=O)N2CCCC2)cc1)Cc1ccc(Cl)c(Cl)c1` showed an activity change (cytotoxicity) of -2.3%.
`CN(CC(=O)NCC(c1ccccc1)N1CCCC1)S(=O)(=O)c1ccc(Cl)cc1` (centres undefined) showed an activity change (cytotoxicity) of 16%.
Work on `O=C(NCC(F)(F)F)c1ccc(S(=O)(=O)NCCc2ccc3c(c2)OCCO3)cc1` yielded an activity change (cytotoxicity) of 19.2%.
In the case of `O=C(COC(=O)c1ccccc1NC(=O)c1ccco1)Nc1ccc2c(c1)OC(F)(F)O2`, the activity change (cytotoxicity) is reported as -4.2%.
Work on `COCCN(C(=S)Nc1ccccc1OC)C1CCN(C(C)C)CC1` yielded an activity change (cytotoxicity) of -3.5%.
`COC(=O)c1ccc(S(=O)(=O)NCc2ccccc2)n1C` showed an activity change (cytotoxicity) of 9.6%.
In the case of `CCCSc1nc2sc3c(c2c(=O)n1-c1ccc(OC)cc1)CCN(C)C3`, the activity change (cytotoxicity) is reported as 6.6%.
Compound `Cc1ccc(C(NC(=O)C2CCN(CCOc3ccc(Cl)cc3Cl)CC2)c2ccccn2)cc1` (centres undefined) has an activity change (cytotoxicity) of -0.6%.
With `CN(C)c1ccc(C(=S)N2CCN(C(=S)Nc3ccc(Cl)cc3)CC2)cc1` the activity change (cytotoxicity) was 5.1%.
`COc1ccccc1CNC(=O)COC(=O)c1sc(C)nc1C` showed an activity change (cytotoxicity) of 5.6%.
`C/C(=N\NC(=O)c1cc2c(s1)CCC(C)C2)c1cccnc1` (centres undefined) gave an activity change (cytotoxicity) of 8.5%.
`Cc1ccc(S(=O)(=O)N(C)C)cc1NC(=O)CN1c2cccc3cccc(c23)S1(=O)=O` gave an activity change (cytotoxicity) of -28.1%.
With `O=C(CC1CCCCC1)Nc1c2c(nn1-c1ccc(F)cc1)CS(=O)(=O)C2` the activity change (cytotoxicity) was -3.9%.
`O=C(NCc1ccncc1)c1ccc(NS(=O)(=O)c2cccc([N+](=O)[O-])c2)cc1` gave an activity change (cytotoxicity) of -3%.
In the case of `Oc1cccc2ccc(/C=C/c3ccc(Br)s3)nc12`, the activity change (cytotoxicity) is reported as -93.8% (active).
In the case of `O=C(NCC(=O)N1CCN(c2ccccc2F)CC1)c1cccs1`, the activity change (cytotoxicity) is reported as 10.7%.
For `O=C(NCCCN1CCCCC1)C1CC(=O)N(CCc2ccccc2)C1` (centres undefined), the activity change (cytotoxicity) was -3.7%.
In the case of `O=C(Nc1ccc(S(=O)(=O)N2CCCCCC2)cc1)c1c(F)cccc1F`, the activity change (cytotoxicity) is reported as 5.1%.
`CCOC(=O)c1c(C)[nH]c(C)c1C(=O)CSc1nc(N)cc(N)n1` showed an activity change (cytotoxicity) of 13.1%.
`Cc1ccc(NC(=O)C(c2ccccc2)N2CCN(C(=O)c3ccco3)CC2)cc1` (centres undefined) gave an activity change (cytotoxicity) of 19.2%.
`CC(=O)c1cc(NC(=O)c2ccccc2)c(=O)oc1/C=C/N(C)C` gave an activity change (cytotoxicity) of -6.9%.
For `CC(=O)c1ccc(-c2cnc3c(NC=O)cc(-c4cccc(NS(C)(=O)=O)c4)cn23)cc1`, the activity change (cytotoxicity) was -51.7% (active).
`CCc1nc2ccc(C(=O)N3CCC(O)(Cc4ccccc4)CC3)cn2c1N(C)C(=O)Cc1ccccc1` showed an activity change (cytotoxicity) of -15.5%.
`CCN(CC(=O)Nc1ccccc1C(F)(F)F)C(=O)C1CCN(C(=O)Nc2ccccc2)CC1` gave an activity change (cytotoxicity) of -2.1%.
`N#CCCN(C(=O)Nc1ccc(Cl)c(Cl)c1)C1CCCCC1` gave an activity change (cytotoxicity) of 11.3%.
For `O=C(OC12CC3CC(CC(C3)C1)C2)c1ccc(NCc2cc(O)ccc2O)cc1`, the activity change (cytotoxicity) was -63.4% (active).
Work on `O=C(CCN1CCCCC1)N=Nc1c(O)[nH]c2ccccc12` yielded an activity change (cytotoxicity) of -4.3%.
In the case of `COc1cccc2c1C(=O)c1c(O)c3c(c(O)c1C2=O)CC(O)(C(C)=NNC(=O)c1ccc(Cl)c(Cl)c1)CC3OC1CC(N)C(O)C(C)O1` (centres undefined), the activity change (cytotoxicity) is reported as -53.3% (active).
For `CCOC(=O)c1c(C)[nH]c2c1-c1ccccc1C(=O)C2=O`, the activity change (cytotoxicity) was -91.6% (active).
With `O=C(NCC1CCCO1)c1ccccc1-c1nc(-c2ccccc2Cl)no1` (centres undefined) the activity change (cytotoxicity) was -12.9%.
For `COc1ccc(NS(=O)(=O)c2ccc(N3CCOCC3)c(NC(=O)/C=C/C(=O)O)c2)cc1`, the activity change (cytotoxicity) was 17.8%.
Compound `O=C(O)Cc1ccc(NCc2ccccc2Cl)cc1` has an activity change (cytotoxicity) of 7.8%.
For `Cc1c(NC(=O)Nc2cccc([N+](=O)[O-])c2)c(=O)n(-c2ccccc2)n1C`, the activity change (cytotoxicity) was 0%.
For `CCCCn1c(N)c(N(CC(C)C)C(=O)CN(C)S(=O)(=O)c2ccc(F)cc2)c(=O)[nH]c1=O`, the activity change (cytotoxicity) was 1.7%.
In the case of `CN(CC(=O)NNC(=O)CNC(=O)c1ccccc1Cl)S(=O)(=O)c1ccc(Cl)cc1`, the activity change (cytotoxicity) is reported as -61.3% (active).
In the case of `COC(=O)/C=C\C(=O)Nc1cccc([N+](=O)[O-])c1`, the activity change (cytotoxicity) is reported as -64.1% (active).
`CCN(CC)CCn1c(/N=C/c2cc(Br)ccc2O)nc2ccccc21` showed an activity change (cytotoxicity) of 2.8%.
`O=S(=O)(O)CCN1CCOCC1` showed an activity change (cytotoxicity) of -2.1%.

From PubChem BioAssay AID602141 (Sanford-Burnham Center for Chemical Genomics, 2011)
